Data taken from PubChem BioAssay.
Activity calls are given as the source filed them.

Experiments:
[1] = test system: Plasmodium falciparum Sir2 (PF13_0152, Sir2A); assay: Plasmodium falciparum Sir2A binding compounds – biochemical, small-molecule microarray, 635 nm fluorescence, primary screen (AID 1098); conditions: fluorescence 635 nm, higher = more signal;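 further: score merges spot fluorescence intensity with its signal-to-noise ratio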
[2] = probe aDKK1 binding to arrayed compounds – biochemical, biotinylated probe, 635/667 nm fluorescence, primary screen (AID 1099); conditions: small-molecule microarray, higher = more signal;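 further: score merges 667nm spot fluorescence with signal to noise across triplicate slides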
[3] = probe aCHRDL2 binding to arrayed compounds – biochemical, biotinylated probe, 635/667 nm fluorescence, primary screen (AID 1100); conditions: small-molecule microarray, higher = more signal
[4] = change in splice reporter luminescence, either direction, cell-based, HEK293, spliceosome inhibition project, primary screen (AID 1101); conditions: HEK293 splicing luciferase reporter, 24 h, higher = more signal, called active from +8 up or from −8 down;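 further: HEK293 cells carrying a splicing-competent luciferase reporter gene; test concentration not given here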
[5] = biological target: Fibroblast growth factor 10 (Homo sapiens) (UniProt O15520); assay: compounds binding fibroblast growth factor 10 – biochemical, small-molecule microarray, 635 nm fluorescence, primary screen (AID 1102); conditions: FGF10 binding, fluorescence 635 nm, higher = more signal
Sequence of Fibroblast growth factor 10 (Homo sapiens) (O15520 whole entry, looked up): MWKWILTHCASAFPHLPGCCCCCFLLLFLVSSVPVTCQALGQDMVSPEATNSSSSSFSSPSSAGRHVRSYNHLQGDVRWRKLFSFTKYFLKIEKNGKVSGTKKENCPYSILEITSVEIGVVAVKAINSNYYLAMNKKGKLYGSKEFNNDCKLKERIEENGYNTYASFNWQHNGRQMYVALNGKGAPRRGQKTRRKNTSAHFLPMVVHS

[6] = test system: glycogen synthase kinase-3 (GSK3A per assay name; protocol says GSK3B); assay: compounds binding glycogen synthase kinase-3 – biochemical, small-molecule microarray, 635 nm fluorescence, GSK3A, primary screen (AID 1103); conditions: fluorescence 635 nm, higher = more signal; further: the record names both GSK3A and GSK3B
[7] = biological target: Epidermal growth factor receptor (Homo sapiens) (UniProt P00533); assay: compounds binding epidermal growth factor receptor – biochemical, small-molecule microarray, 635 nm fluorescence, primary screen (AID 1104); conditions: EGFR binding, higher = more signal;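 further: score merges 667 nm emission intensity with spot signal to noise over triplicate slides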
Sequence of Epidermal growth factor receptor (Homo sapiens) (P00533 whole entry, looked up): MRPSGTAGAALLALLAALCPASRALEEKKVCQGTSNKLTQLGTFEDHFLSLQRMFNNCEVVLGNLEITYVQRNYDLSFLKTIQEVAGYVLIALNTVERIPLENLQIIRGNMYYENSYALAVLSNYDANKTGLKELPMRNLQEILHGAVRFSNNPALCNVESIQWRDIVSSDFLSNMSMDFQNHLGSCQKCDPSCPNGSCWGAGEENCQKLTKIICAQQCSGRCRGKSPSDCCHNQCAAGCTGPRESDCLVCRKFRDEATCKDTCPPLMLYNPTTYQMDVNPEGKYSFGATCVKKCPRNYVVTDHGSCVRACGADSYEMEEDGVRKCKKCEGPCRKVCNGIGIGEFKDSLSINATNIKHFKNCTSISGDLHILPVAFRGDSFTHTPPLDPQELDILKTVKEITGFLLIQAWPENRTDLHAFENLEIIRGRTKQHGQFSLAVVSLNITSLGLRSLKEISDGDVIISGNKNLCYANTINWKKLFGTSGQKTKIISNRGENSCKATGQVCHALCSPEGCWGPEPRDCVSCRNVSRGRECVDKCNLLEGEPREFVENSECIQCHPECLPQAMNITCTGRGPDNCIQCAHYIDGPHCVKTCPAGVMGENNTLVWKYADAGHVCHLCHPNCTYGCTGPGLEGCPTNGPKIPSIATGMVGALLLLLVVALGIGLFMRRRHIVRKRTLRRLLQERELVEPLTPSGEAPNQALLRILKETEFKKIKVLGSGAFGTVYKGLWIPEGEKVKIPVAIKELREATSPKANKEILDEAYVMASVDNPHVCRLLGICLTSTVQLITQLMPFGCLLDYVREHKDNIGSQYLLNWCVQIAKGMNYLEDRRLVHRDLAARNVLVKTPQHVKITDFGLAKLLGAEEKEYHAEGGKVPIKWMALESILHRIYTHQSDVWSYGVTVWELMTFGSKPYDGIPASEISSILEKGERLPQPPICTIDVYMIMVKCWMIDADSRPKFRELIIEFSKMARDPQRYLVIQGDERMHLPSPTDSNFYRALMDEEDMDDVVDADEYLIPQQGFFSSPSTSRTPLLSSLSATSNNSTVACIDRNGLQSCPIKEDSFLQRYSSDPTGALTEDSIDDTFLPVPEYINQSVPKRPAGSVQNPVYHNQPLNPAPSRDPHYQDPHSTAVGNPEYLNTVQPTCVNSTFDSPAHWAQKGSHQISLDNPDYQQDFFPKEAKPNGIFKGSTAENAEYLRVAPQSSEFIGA

[8] = biological target: Follistatin-related protein 3 (Homo sapiens) (UniProt O95633); assay: compounds binding follistatin-related protein 3 – biochemical, small-molecule microarray, 635 nm fluorescence, primary screen (AID 1105); conditions: FSTL3 binding, higher = more signal;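 further: score merges emission near 667 nm and signal to noise per printed spot across three slides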
Sequence of Follistatin-related protein 3 (Homo sapiens) (O95633 whole entry, looked up): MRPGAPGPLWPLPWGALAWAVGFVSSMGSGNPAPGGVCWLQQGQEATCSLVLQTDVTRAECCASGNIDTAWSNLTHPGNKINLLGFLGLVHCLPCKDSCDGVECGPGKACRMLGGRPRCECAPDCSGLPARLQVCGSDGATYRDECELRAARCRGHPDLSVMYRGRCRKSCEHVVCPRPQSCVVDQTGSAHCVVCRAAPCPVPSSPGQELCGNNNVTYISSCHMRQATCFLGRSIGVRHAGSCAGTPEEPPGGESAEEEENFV

[9] = biological target: Dickkopf-related protein 1 (Homo sapiens) (UniProt O94907); assay: small molecules binding DKK1 protein – biochemical, small-molecule microarray, 635 nm fluorescence scan, primary screen (AID 1106); conditions: higher = more signal;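 further: score merges emission near 667 nm with signal to noise over three replicate slides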
Sequence of Dickkopf-related protein 1 (Homo sapiens) (O94907 whole entry, looked up): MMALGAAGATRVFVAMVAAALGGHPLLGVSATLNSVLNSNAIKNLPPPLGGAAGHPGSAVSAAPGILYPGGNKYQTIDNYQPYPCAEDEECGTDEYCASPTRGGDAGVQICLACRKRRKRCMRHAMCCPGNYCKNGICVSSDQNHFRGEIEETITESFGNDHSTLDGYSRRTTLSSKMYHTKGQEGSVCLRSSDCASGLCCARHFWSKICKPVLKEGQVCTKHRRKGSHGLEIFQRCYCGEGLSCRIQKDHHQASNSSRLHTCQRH

[10] = test system: Inhibin beta A chain (activin A); assay: small molecules binding activin A – biochemical, small-molecule microarray, 635 nm fluorescence scan, primary screen (AID 1107); conditions: INHBA, higher = more signal;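 further: mouse activin A protein probed at 4.33 µg/mL on printed slides; score merges bound-protein fluorescence near 667 nm with spot signal-to-noise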
[11] = test system: Human papillomavirus type 1a protein E7 (residues 44-93); assay: small molecules binding HPV E7 44-93 – biochemical, small-molecule microarray, residues 44-93, 635 nm fluorescence, primary screen (AID 1108); conditions: fluorescence 635 nm, higher = more signal;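 further: E7 fragment applied at 1 µg/mL in TBST for 1 h at 4 C; score combines spot fluorescence with its signal to noise ratio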
[12] = hepatitis C replication reporter changes, two-sided – Huh7 cells, luciferase reporter, HCV replication inhibitor project, primary screen (AID 1109); conditions: Huh7 HCV replicon luciferase reporter, 48 h; higher = more signal;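 further: huh7 hepatoma cells harbouring a luciferase neomycin HCV replicon reporter; luciferase luminescence as measure of HCV replicon replication; test concentration not given here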
[13] = biological target: Left-right determination factor 2 (Homo sapiens) (UniProt O00292); assay: small molecules binding LEFTY2 protein – biochemical, small-molecule microarray, 635 nm fluorescence scan, primary screen (AID 1110); conditions: higher = more signal
Sequence of Left-right determination factor 2 (Homo sapiens) (O00292 whole entry, looked up): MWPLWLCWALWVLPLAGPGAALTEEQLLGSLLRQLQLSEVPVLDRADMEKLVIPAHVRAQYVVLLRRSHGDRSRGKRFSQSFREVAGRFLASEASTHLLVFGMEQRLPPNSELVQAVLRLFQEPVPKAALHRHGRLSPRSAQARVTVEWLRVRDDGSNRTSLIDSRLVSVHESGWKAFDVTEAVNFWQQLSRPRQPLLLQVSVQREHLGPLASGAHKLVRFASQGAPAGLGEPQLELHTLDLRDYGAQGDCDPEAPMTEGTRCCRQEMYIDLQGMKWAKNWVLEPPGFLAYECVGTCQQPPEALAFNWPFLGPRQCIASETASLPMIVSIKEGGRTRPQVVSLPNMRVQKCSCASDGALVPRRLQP

[14] = biological target: Calmodulin-1 (Homo sapiens) (UniProt P0DP23); assay: small molecules binding calmodulin-1 with EGTA – biochemical, small-molecule microarray, Cy5-labelled CALM1, profiling panel (AID 1111); conditions: Cy5-CALM1 binding fluorescence, higher = more signal;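 further: labelled calmodulin applied in Tris saline Tween buffer holding calcium plus EGTA and DTT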
[15] = biological target: Calmodulin-1 (Homo sapiens) (UniProt P0DP23); assay: small molecules binding Ca-loaded calmodulin-1 – biochemical, small-molecule microarray, Cy5-labelled CALM1, plus calcium, artefact control for SMM control-protein annotation, profiling panel (AID 1112); conditions: Cy5-CALM1 binding fluorescence, higher = more signal;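 further: score merges spot fluorescence with signal to noise from triplicate slides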
[16] = probe aWnt5a binding to arrayed compounds – biochemical, biotinylated probe, 635/667 nm fluorescence, primary screen (AID 1113); conditions: small-molecule microarray, higher = more signal;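 further: score merges 667 nm fluorescence intensity with signal-to-noise per printed feature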
[17] = probe aShh binding to arrayed compounds – biochemical, biotinylated probe, 635/667 nm fluorescence, primary screen (AID 1114); conditions: small-molecule microarray, higher = more signal;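 further: probe is biotin-labelled aShh protein from a stem cell growth factor screen; measures binding of labelled protein to compounds printed on the slide; score merges feature fluorescence at 667 nm with signal-to-noise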
[18] = probe aNog binding to arrayed compounds – biochemical, biotinylated probe, 635/667 nm fluorescence, primary screen (AID 1115); conditions: small-molecule microarray, higher = more signal;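 further: probe is biotinylated aNog protein used at 0.15 µg/mL for 1 h at 4 C; z-score combines 667 nm fluorescence of each spot with its signal to noise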
[19] = biological target: Torsin-1A-interacting protein 1 (Homo sapiens) (UniProt Q5JTV8); assay: compound microarray binding of lysate hLAP1 – cell lysate, small-molecule microarray, COS7 lysate, 635/667 nm fluorescence, primary screen (AID 1116); conditions: 635 nm fluorescence, higher = more signal
Sequence of Torsin-1A-interacting protein 1 (Homo sapiens) (Q5JTV8 whole entry, looked up): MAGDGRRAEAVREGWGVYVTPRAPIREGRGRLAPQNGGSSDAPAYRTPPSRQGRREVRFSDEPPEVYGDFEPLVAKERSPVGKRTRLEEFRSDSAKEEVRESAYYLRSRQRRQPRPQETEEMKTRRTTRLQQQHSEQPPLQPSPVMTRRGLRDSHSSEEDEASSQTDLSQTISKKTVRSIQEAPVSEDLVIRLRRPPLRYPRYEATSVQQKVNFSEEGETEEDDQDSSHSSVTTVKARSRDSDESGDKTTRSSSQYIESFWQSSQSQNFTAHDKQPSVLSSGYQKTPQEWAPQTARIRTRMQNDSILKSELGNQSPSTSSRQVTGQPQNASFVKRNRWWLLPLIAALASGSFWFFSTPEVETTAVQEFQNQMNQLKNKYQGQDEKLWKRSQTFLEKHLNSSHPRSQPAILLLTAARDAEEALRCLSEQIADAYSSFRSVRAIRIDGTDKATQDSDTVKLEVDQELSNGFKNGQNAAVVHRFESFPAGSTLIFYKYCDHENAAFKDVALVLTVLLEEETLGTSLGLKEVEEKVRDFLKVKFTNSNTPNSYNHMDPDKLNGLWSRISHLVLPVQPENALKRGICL

[20] = biological target: Alpha-bungarotoxin (Bungarus multicinctus) (UniProt P60615); assay: compounds binding labelled alpha-BTX control protein – biochemical, small-molecule microarray, Alexa647 label, 635/667 nm fluorescence, artefact control for SMM control protein annotation, profiling panel (AID 1117); conditions: alpha-BTX-A647 binding fluorescence, higher = more signal
Sequence of Alpha-bungarotoxin (Bungarus multicinctus) (P60615 whole entry, looked up): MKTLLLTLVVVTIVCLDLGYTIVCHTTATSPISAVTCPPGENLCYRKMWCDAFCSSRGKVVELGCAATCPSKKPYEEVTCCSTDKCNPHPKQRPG

SMILES | composite z-score [1] | composite z-score [2] | composite z-score [3] | z-score [4] | composite z-score [5] | composite z-score [6] | composite z-score [7] | composite z-score [8] | composite z-score [9] | composite z-score [10] | composite z-score [11] | z-score [12] | composite z-score [13] | composite z-score [14] | composite z-score [15] | composite z-score [16] | composite z-score [17] | composite z-score [18] | composite z-score [19] | composite z-score [20]
CC[C@@H]1C=C(C(=O)O)[C@H](c2ccc(Br)cc2)N1S(=O)(=O)c1ccc(C)cc1 | 0.118 | 0.495 | 0.882 | 1.28 (inactive) | 0.102 | 0.268 | 0.444 | 0.563 | -0.235 | 1.11 | 0.618 | -0.832 | -0.124 | 1.17 | 0.244 | -0.154 | -0.0769 | 0.581 | 0.532 | 0.535
C=CCC(OC(C)=O)[C@@H]1[C@@H](N(Cc2cc3ccccc3o2)C(=O)c2cccc3ccccc23)c2cc(OCCCO)ccc2N1C(=O)c1ccc(-c2ccccc2)cc1 (stereo not given in full) | -0.424 | 0.365 | 0.531 | -1.82 (inactive) | 0.0822 | -0.34 | -0.0077 | 0.176 | -0.0541 | 0.971 | -0.0367 | 0.0372 | -0.126 | 0.132 | 0.908 | 0.0368 | -0.0553 | -0.219 | 0.235 | 0.359
C=C(C(=O)CC[C@@H](OC(=O)c1cccnc1)c1ccccc1OCCO)C(C)C | 0.0757 | -0.181 | 0.0623 | 1.34 (inactive) | 0.969 | 0.342 | 0.029 | 0.401 | 0.063 | 1.34 | -0.139 | -2.35 | 0.373 | -0.948 | -0.895 | -0.0643 | -0.0977 | -0.247 | 1.85 | 0.593
CN(C)CCCC[C@@H]1NC(=O)[C@@H]2C[C@H](C(=O)NCCCCCCN)[C@H](c3cccc(OCCO)c3)N2C1=O | 0.891 | 0.956 | 0.584 | -0.502 (inactive) | 0.894 | 1.22 | 0.0249 | 0.0587 | 0.603 | 0.6 | 1.29 | 0.484 | 0.45 | 1.23 | 0.827 | -0.0455 | 0.876 | 1.13 | 2.88 | 2.63
NC(=O)N1C(=O)C2C(C1=O)C1C=C(c3ccc(CO)cc3)C2C(c2cccs2)N1Cc1cccc(OC(F)(F)F)c1 (stereo not given) | -0.148 | 0.799 | 1.02 | -1.99 (inactive) | 0.302 | -0.343 | -0.813 | 0.122 | 0.245 | 1.49 | 0.142 | -0.657 | -0.647 | 1.51 | 1.16 | 0.0573 | 0.275 | 0.596 | 1.13 | 0.611
COc1cc(Br)cc(C(O)C2C=CC3C(=O)N(C)C(=O)C3N2N2CCCCC2)c1OC (stereo not given) | 0.787 | 0.655 | 0.895 | 1.09 (inactive) | -0.582 | -0.524 | -1.23 | -1.06 | -1.26 | 0.613 | 0.207 | -0.0024 | -1.31 | -0.104 | 0.315 | -0.0735 | 0.304 | 0.69 | 1.09 | -0.251
COCCOC(=O)N1C(=O)[C@@]2(c3cc(C#CCC(C(=O)OC)C(=O)OC)ccc31)[C@H](c1ccccc1OCCO)N1[C@H](c3ccccc3)[C@H](c3ccccc3)OC(=O)[C@H]1[C@@H]2C(=O)N1CCN(c2ncccn2)CC1 | 0.875 | 0.231 | 0.237 | -0.397 (inactive) | 1.08 | 1.32 | 0.94 | 1.45 | 0.853 | 1.14 | 1.37 | -1.99 | 0.755 | 1.92 | 1.18 | 0.102 | 0.166 | 0.277 | 2.01 | 0.771
C=C(COC)C(=O)CC[C@@H](OC(C)=O)c1ccc(CO)o1 | 1.38 | 0.0244 | -0.45 | 0.264 (inactive) | 1.24 | 0.139 | -0.42 | 1.52 | 1.48 | 1.38 | -0.363 | -0.0928 | 0.747 | -0.401 | -0.515 | -0.0572 | -0.123 | 0.0139 | 0.55 | -0.0178
[N-]=[N+]=Nc1ccccc1[C@H]1OC(c2ccc(OCCCO)cc2)=N[C@@]1(CCS(=O)(=O)c1ccccc1)C(=O)NCC(O)CO (stereo not given in full) | 1.47 | 0.766 | 0.95 | -0.662 (inactive) | 1.24 | 0.933 | -0.214 | 0.505 | -0.415 | 0.899 | 1.46 | -0.604 | -0.671 | 1.15 | 0.211 | 0.027 | 0.0611 | -0.62 | 1.93 | 1.21
C=C(C)[C@@H]1CC=C(C(O)C2C=CC3C(=O)N(c4ccccc4)C(=O)C3N2Nc2ccccc2)CC1 (stereo not given in full) | 0.972 | 1.06 | 0.906 | 0.0541 (inactive) | 0.852 | 1.32 | -0.747 | 1.15 | 0.364 | 0.622 | 0.478 | -1.38 | 0.261 | 2.06 | 0.103 | 0.212 | 0.642 | 1.95 | 1.79 | 2.62
CN(C)CCCCCCNC(=O)[C@H]1C[C@H]2C(=O)N[C@@H](CCCCN)C(=O)N2[C@H]1c1cccc(OCCO)c1 | 1.99 | 3.01 | 1.72 | -0.361 (inactive) | 1.43 | 1.48 | 1.63 | 1.65 | 2.49 | 1.43 | 1.56 | 0.386 | 1.71 | 1.99 | 1.16 | 1.06 | 2.92 | 3.26 | 4.54 | 2.52
